Mito fusion act – qHTS Assay for Small Molecule Inhibitors of Mitochondrial Division or Activators of Mitochondrial Fusion. S. cerevisiae fusion-defective mutant growth rescue, CellTiterGlo 48 h. Potency, µM (doses to about 46.1 µM), for inactives: at the highest dose growth rescue (activation), hits mostly activators. 0.23% of 320,000 active. AID 485298, 2010; further: % of control where 0% means no effect; nearly all actives have a fitted effect of over 45% in size
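Growth-rescue viability read-out: after 48 h at the non-permissive 37C in glycerol/ethanol YPEG, yeast mitochondrial fusion mutants are measured by CellTiterGlo luminescence; compounds (23 nl pinned per well) restoring growth score as division inhibitors or fusion activators.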
mIDH1 inhibitor – qHTS for Inhibitors of mutant isocitrate dehydrogenase 1 (IDH1): qHTS | 0.093% of 390,000 active | AID 602179, 2012 | IDH1-R132H enzyme, NADPH consumption, diaphorase/resazurin fluorescence | Potency, µM (top dose mostly 76.6 µM), for inactives: at the highest dose activity change, negative = inhibition, usual class: inhibitors | Isocitrate dehydrogenase [NADP] cytoplasmic (Homo sapiens), O75874; further: on the % scale 0 is the no-effect control and ±100 the full control effect; nearly all actives have a fitted effect of over 65% in size
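IDH1-R132H (0.5 ug/mL dispensed) in pH 7.5 Tris buffer was preincubated 30 min with compound, then given a substrate mix of 0.016 mM NADPH and 2 mM alpha-KG for 80 min at room temperature; remaining NADPH was read by diaphorase/resazurin fluorescence.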
TrxR1 substrate – qHTS Assay for Substrates of Mammalian Selenoprotein Thioredoxin Reductase 1 (TrxR1): qHTS | purified TrxR1 substrate turnover, NADPH consumption readout | 0.01% of 390,000 active | Thioredoxin reductase 1, cytoplasmic (Rattus norvegicus), O89049 | Potency, µM (series often up to 114 µM), inactives show top-dose activity change, negative = substrate turnover; further: on the % scale 0 is the no-effect control and ±100 the full control effect; nearly all actives have a fitted effect of over 50% in size
Target sequence (O89049 whole entry, looked up): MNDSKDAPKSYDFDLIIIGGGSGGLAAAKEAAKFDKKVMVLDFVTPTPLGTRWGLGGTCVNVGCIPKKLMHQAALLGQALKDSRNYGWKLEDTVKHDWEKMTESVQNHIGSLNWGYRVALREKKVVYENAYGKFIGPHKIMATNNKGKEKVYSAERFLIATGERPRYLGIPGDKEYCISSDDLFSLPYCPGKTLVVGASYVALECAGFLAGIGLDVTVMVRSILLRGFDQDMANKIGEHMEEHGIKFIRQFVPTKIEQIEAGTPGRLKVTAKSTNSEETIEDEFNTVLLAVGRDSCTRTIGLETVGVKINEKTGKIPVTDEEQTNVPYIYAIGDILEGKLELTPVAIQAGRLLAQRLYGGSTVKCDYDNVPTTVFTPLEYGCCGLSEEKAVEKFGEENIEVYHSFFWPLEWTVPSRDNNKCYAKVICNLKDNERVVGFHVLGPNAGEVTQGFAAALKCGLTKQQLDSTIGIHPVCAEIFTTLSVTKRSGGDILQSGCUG
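Rat TrxR1, dispensed at 90 nM, was prereduced with 400 uM NADPH (final) for 5 min at ~22 deg C, then incubated with compound 15 min before 400 uM selenite. A first-read NADPH fluorescence drop versus no-compound background flagged substrates.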
TrxR1 inh – qHTS Assay for Inhibitors of Mammalian Selenoprotein Thioredoxin Reductase 1 (TrxR1): qHTS | Thioredoxin reductase 1, cytoplasmic (Rattus norvegicus), O89049 | recombinant rTrxR1, NADPH fluorescence consumption, selenite substrate | Potency, µM (doses to about 114 µM), for inactives: at the highest dose activity change, negative = inhibition, hits mostly inhibitors | 1% of 390,000 active; further: on the % scale 0 is the no-effect control and ±100 the full control effect; nearly all actives have a fitted effect of over 65% in size
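Rat TrxR1 (90 nM in the dispensed reagent) was pre-reduced with 400 uM NADPH for 5 min at room temperature, then incubated with compound for 15 min. After 400 uM selenite was added, NADPH fluorescence (Ex 340/Em 450 nm) was followed for 8 min.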
A549 viability – Nrf2 qHTS screen for inhibitors: counterscreen for cytotoxicity. Potency, µM (top dose mostly 46 µM), inactives show at the top dose activity change, negative = cytotoxicity, hits mostly inhibitors. A549 ARE-Fluc cells, CellTiter-Fluor viability, 18-24 h. 0.16% of 390,000 active; further: on the % scale 0 is the no-effect control and ±100 the full control effect
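A549 ARE-Fluc cells in 5% FBS OPTI-MEM, 5000 cells/well, rested 2 h then exposed to compounds in concentration-response for 18-24 h at 37 °C. Viability by CellTiter-Fluor fluorescence (Ex 405/Em 525) after 30 min; luciferase luminescence (BugLite, 15 min, RT) read afterwards.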
Nrf2 inh – Nrf2 qHTS screen for inhibitors; A549 ARE-Fluc reporter, luciferase luminescence, 18-24 h; Potency, µM (top dose mostly 46 µM), for the others: at the top dose activity change, negative = inhibition, usual class: inhibitors; 2.1% of 360,000 active; further: on the % scale 0 is the no-effect control and ±100 the full control effect; nearly all actives have a fitted effect of over 60% in size
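Reporter: ARE-Fluc in A549. Exposure: 18-24 h, 37 °C, 5% CO2, 5% FBS OPTI-MEM. Readouts: fluorescent cytotoxicity (CellTiter-Fluor), then luminescent Nrf2 signal after BugLite.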
An asterisk follows results filed as active; ? = inconclusive; · = not tested or not shown; ! = not active in a repeat; [ ] = another dose, or the depositor's remark. Hits are enriched below; roughly 3.1% of the tested compounds scored in any of these assays. The call rests on the fitted dose curve; in most records, active means well fitted curve in the direction sought with a large enough effect; inconclusive means small, poorly fitted or top-dose-only effect, or another doubt; inactive means no such curve, though single readings can be large; an effect the other way counts as inactive or inconclusive. Potency means the concentration at half of the fitted maximal effect.

SMILES	Mito fusion act	mIDH1 inhibitor	TrxR1 substrate	TrxR1 inh	A549 viability	Nrf2 inh
CCOc1ccccc1NC(=O)CN(CCc1ccccc1)S(=O)(=O)c1ccc(C)cc1	·	14%	-5%	14%	10%	2%
O=C1c2ccccc2C(=O)N1c1ccncc1	·	·	·	·	-3%	8%
Cc1ccc(/C=C/c2nc3ccccc3[nH]2)o1	0%	-6%	6%[57.1 µM]	22µM*	4%	?
CN(CCO)c1cc(NCCCN2CCC(Cc3ccccc3)CC2)c2nonc2c1[N+](=O)[O-]	3%	8%	-16%	4%[57.1 µM]	-28%	-5%
COc1ccc(CCC(=O)NCc2ccc3c(c2)CCN3C(=O)c2ccc(C)cc2)cc1	·	-10%	-6%[57.1 µM]	4%[57.1 µM]	0%	·
CN(C1=C(NC(=O)c2ccccc2)C(=O)c2ccccc2C1=O)C1CCS(=O)(=O)C1 (stereo not drawn)	-5%	28%	-3%	50µM*	-17%	-17%
O=C(Nc1cccc(NC(=O)c2ccc(-c3ccc(Br)cc3)o2)c1)c1ccco1	-1%	4%	40%	79µM*	?	?
FC(F)(F)c1nc(-c2cccs2)ncc1-c1nnnn1-c1ccc(Cl)cc1	2%	6%	20%	31%	?	23µM*
O=C(CSC1=NS(=O)(=O)c2cc(F)ccc2N1)Nc1ccccc1	-8%	8%	6%	16%	-2%	12%
Cc1cccc(N2CCN(C(=O)c3cccc(-n4c(C)nc5cccnc54)c3)CC2)c1C	·	3%	-6%	2%	9%	?
CCCSc1ccccc1C(=O)N1CCN(C(=O)c2ccco2)CC1	3%	-7%	-1%	-35%	10%	-7%
CC(=O)NCCc1nc2ccccc2n1CCCCOc1ccc(Cl)cc1	·	12%	-2%	11%	2%	?
O=C(Cc1ccc2ccccc2c1)NO	·	·	7%	4%	·	·
Cc1noc(C)c1COc1ccc(C(=O)N2CCN(c3cccc(Cl)c3)CC2)cc1	-12%	-1%	-4%	-4%	-5%	23µM*
CCCN1CCN(c2cc3c(cc2F)c(=O)c(S(=O)(=O)c2ccc(CC)cc2)cn3CC)CC1	·	-2%	34%	9%	?	?
O=C(NCCc1csc(-c2ccc(C(F)(F)F)cc2)n1)c1cccs1	29%	5%	9%[57.1 µM]	7%[57.1 µM]	-2%	26µM*
Cn1c(SCCOc2ccccc2)nnc1-c1ccc(NC(=O)CCc2ccccc2)cc1	·	·	-7%	-13%	·	·
Cc1cccc(NS(=O)(=O)c2ccc(NC(=O)N3CCCCC3)cc2)c1	1%	8%	-4%	-9%	-19%	18µM*
CCSC(C)CC1C/C(=N/O)c2c(CC)noc2C1 (stereo not drawn)	17%	-8%	6%	16%	-5%[1.84 µM]	23µM*
O=c1[nH]n(-c2ccc(Cl)cc2)c(=O)c(Cl)c1Cl	2%	11%	10%[57.1 µM]	22µM*	-1%	·
CCOC(=O)C1CCCN(S(=O)(=O)CCNC(=O)c2cccc(OC)c2)C1 (stereo not drawn)	-5%	5%	25%[57.1 µM]	56%[57.1 µM]	-2%	18µM*
C=CCN(c1ccccc1OC)S(=O)(=O)c1cccc(C(=O)OCC(=O)c2c(N)n(C)c(=O)n(C)c2=O)c1	·	2%	-8%	-5%	1%	21µM*
CC1(C)CCC2=C(O1)c1ccccc1C(=O)C2=O	5%	·	18µM*	25µM*!	·	·
O=C1C(Cl)=C(N2CCOCC2)C(=O)N1c1ccccc1Cl	-3%	6%	9%[57.1 µM]	15%[57.1 µM]	2%	2%
COc1cccc2c1C(=N)c1c(O)c3c(c(O)c1C2=O)CC(O)(C(C)=O)CC3OC1CC(N)C(O)C(C)O1 (stereo not drawn)	·	10%	3%[11.4 µM]	4%[11.4 µM]	?	?
SMILES	Mito fusion act	mIDH1 inhibitor	TrxR1 substrate	TrxR1 inh	A549 viability	Nrf2 inh
CCOC(=O)N1CC=C2C(C#N)=C(N)C(C#N)(C#N)[C@H](c3ccc(OCC)c(OCC)c3)[C@H]2C1	1%	-9%	11%	3%	0%	·
CC1(C)CC(=O)c2cc(C(=O)NCCc3ccccc3)c(=O)[nH]c2C1	·	·	13%	-32%	·	·
COC1=C2C[C@H](C)C[C@H](OC)[C@@H](O)[C@@H](C)C=C(C)[C@H](OC(N)=O)[C@@H](OC)C=CC=C(C)C(=O)NC(=CC1=O)C2=O	·	·	-1%	50µM*	?	-17%
COc1ccc(/C=C/C(=O)Nc2cccc(S(=O)(=O)NC3=NCCCCC3)c2)cc1	-8%	4%	-8%	-15%	10%	-12%
Cc1ccc(NC(=O)c2cccc(S(=O)(=O)N3CCN(c4ccc(F)cc4)CC3)c2)nc1	-7%	4%	-9%	-5%	-5%	23µM*
CCOc1ccccc1CNC(=O)c1cc2c(=O)n(Cc3ccccc3)ccc2nc1C	·	-4%	12%[57.1 µM]	7%[57.1 µM]	3%	?
C#CCOCCOCCOCCNc1nc(N2CCN(C(=O)[C@H](CCCCN)n3cc(C(N)CC(C)C)nn3)CC2)nc(N2CCN(C(=O)[C@H](CCC(=O)O)n3cc(C(N)[C@H](C)CC)nn3)CC2)n1 (stereo partly drawn)	0%	15%	10%	18µM*	-2%	2%
COc1cc(/C=N/N2C(=O)CSC2=S)ccc1O	1%	-14%	-14%	32µM*	-2%	2%
COCCNC(=O)c1ccc2c(c1)N(Cc1c(F)cccc1Cl)C(=O)c1ccccc1S2	·	-13%	1%	15%	-2%	?
Cc1cc(C)nc(Sc2ccc([N+](=O)[O-])cc2[N+](=O)[O-])n1	2%	1%	-15%	10µM*	?	?
CC(=O)N1CCC(O)(c2cccc(C(F)(F)F)c2)CC1	1%	0%	-4%	11%	6%	5%
C=CC[n+]1cccc2cc(Br)ccc21	·	·	-5%	13%	·	·
CCOC(=O)c1c(-c2ccc(C)o2)csc1NC(=O)CSc1nncs1	17%	1%	1%[57.1 µM]	2.2µM*	2%	21µM*
COc1ccc(-n2nnnc2-c2cnc(N3CCCC3)nc2C(F)(F)F)cc1	-3%	9%	14%	40%	-24%	18µM*
